3T3 cytotox = Cytotoxic Profiling in NIH 3T3 Cell Line of Diverse Libraries Using Quantitative High-Throughput Screening. NIH 3T3 viability, CellTiter-Glo ATP luminescence, 48-72 h. Potency, µM (titrated, usually from 96.7 µM), for the others: top-dose activity change, negative = cytotoxicity, actives largely listed as inhibitors. 94,000 tested, 4.3% active; further: nearly all actives have a fitted effect of over 55% in size
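Cytotoxicity was measured by CellTiter-Glo ATP luminescence after 48 or 72 h compound exposure at 37 °C. Mouse NIH 3T3 fibroblasts were seeded at 400 cells/well and dosed by 23 nL pin transfer.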
HEK cytotox = Cytotoxic Profiling in HEK 293 Cell Line of Diverse Libraries Using Quantitative High-Throughput Screening; HEK 293 viability, ATP luminescence (CellTiter-Glo), 48-72 h; Potency, µM (doses to about 115 µM), for inactives: at the top dose activity change, negative = cytotoxicity, most hits filed as inhibitors; 94,000 tested, 6.6% active; AID 1345083, 2018; further: nearly all actives have a fitted effect of over 60% in size
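Cytotoxicity was scored by loss of ATP-coupled luminescence (CellTiter-Glo) in HEK 293 cells. Compound treatment ran 48 or 72 hr at 37 degree Celsius, 5% CO2, 95% humidity.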
NPR1 antag = Natriuretic polypeptide receptor (hNpr1) antagonism - Primary qHTS; Atrial natriuretic peptide receptor 1 (Homo sapiens), P16066; HEK293 hNpr1 GloSensor cGMP, ANP-stimulated luminescence; Potency, µM (series often up to 46.3 µM), for the others: top-dose activity change, negative = inhibition, actives largely listed as inhibitors; 76,000 tested, 1.6% active; calls by dose curve; further: nearly all actives have a fitted effect of over 60% in size
Target sequence (P16066 whole entry, looked up): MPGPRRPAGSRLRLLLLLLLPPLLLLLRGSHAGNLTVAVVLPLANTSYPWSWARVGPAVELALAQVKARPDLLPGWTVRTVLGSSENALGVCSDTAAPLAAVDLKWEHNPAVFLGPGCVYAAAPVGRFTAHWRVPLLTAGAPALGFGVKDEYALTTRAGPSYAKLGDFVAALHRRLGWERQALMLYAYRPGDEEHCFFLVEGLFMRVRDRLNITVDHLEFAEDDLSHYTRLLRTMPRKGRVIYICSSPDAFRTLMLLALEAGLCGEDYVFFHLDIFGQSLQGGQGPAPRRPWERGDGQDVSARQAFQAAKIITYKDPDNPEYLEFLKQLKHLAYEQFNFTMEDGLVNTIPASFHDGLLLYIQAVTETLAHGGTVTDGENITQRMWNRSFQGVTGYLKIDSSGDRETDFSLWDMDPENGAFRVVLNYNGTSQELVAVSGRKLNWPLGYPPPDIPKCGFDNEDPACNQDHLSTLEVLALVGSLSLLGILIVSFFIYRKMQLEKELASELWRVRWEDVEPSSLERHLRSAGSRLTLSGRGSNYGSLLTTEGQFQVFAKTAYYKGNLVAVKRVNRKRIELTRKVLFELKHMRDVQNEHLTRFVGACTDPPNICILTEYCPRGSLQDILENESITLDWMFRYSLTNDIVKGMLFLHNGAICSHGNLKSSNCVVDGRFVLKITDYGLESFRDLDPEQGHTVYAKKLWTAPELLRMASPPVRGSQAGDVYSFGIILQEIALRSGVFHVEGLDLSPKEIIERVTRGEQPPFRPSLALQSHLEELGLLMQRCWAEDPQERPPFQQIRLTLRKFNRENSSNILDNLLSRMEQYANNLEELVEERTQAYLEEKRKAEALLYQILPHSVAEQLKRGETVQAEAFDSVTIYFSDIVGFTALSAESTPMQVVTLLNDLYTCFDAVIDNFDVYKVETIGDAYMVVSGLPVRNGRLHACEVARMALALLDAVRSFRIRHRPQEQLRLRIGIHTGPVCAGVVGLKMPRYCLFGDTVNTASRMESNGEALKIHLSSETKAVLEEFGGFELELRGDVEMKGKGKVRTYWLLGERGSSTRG
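HEK293 cells stably expressing human Npr1 and cGMP GloSensor pGS-40F, loaded 2 h with 2% GloSensor reagent, given compound 30 min at room temperature. Luminescence read before and 20 min after 0.1 nM hNppA.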
Luciferase inh = Firefly luciferase inhibition profiling of diverse chemical library using quantitative high-throughput screening; Luciferin 4-monooxygenase (Photinus pyralis), P08659; purified P. pyralis luciferase, luminescence, biochemical; Potency, µM (highest dose often 115 µM), actives largely listed as inhibitors; 76,000 tested, 2.5% active; further: nearly all actives have a fitted effect of over 65% in size
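Biochemical qHTS: compound (6-point titration) added to 10uM D-luciferin plus 10uM ATP in Tris acetate pH 7.5 buffer with Mg, Tween-20 and BSA, then purified enzyme at 10nM; light output imaged.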
The depositor's hits bear a star; ! = not confirmed by another sample; [ ] = another dose, or the depositor's remark. Compounds with a hit are over-represented: about 11% of the library has one in this group of screens. Unless noted, the call rests on the fitted dose curve; in most records, active means well fitted curve in the direction sought with a large enough effect; inconclusive means small, poorly fitted or top-dose-only effect, or another doubt; inactive means no such curve, though single readings can be large; an effect the other way counts as inactive or inconclusive. On the % scale 0 is the no-effect control and ±100 the full control effect; potency means the concentration at half of the fitted maximal effect.

For Cc1nc2n(c1C(=O)Nc1cc(-c3ccc(F)cc3)[nH]n1)CCC(Nc1ccc(F)cc1)C2 (stereo not drawn) the results were 3T3 cytotox 31.6µM*, HEK cytotox inconclusive, NPR1 antag -17.8% and Luciferase inh inconclusive.
`COc1ccccc1-c1[nH]nc2ncc(C(=O)N3CCC(c4ccccc4)CC3)nc12` gave 3T3 cytotox inconclusive, HEK cytotox inconclusive, NPR1 antag inconclusive and Luciferase inh inactive.
`COc1ccc(N2CCN(C(=O)C3CC(=O)N(c4n[nH]c5cccc(F)c45)C3)CC2)cc1` (stereo not drawn) gave 3T3 cytotox -14.4%, HEK cytotox 39.8µM*, NPR1 antag -15.4% and Luciferase inh inactive.
`O=c1c2nc(-c3ccoc3)ccc2ncn1-c1ccc(F)cc1F` gave 3T3 cytotox inconclusive, HEK cytotox inconclusive, NPR1 antag -13.4%[70.6 µM] and Luciferase inh inactive.
`Cc1ccc(-c2noc([C@@H]3C[C@H](NC(=O)Nc4cccc(F)c4)CN3C)n2)cc1` gave 3T3 cytotox inconclusive, HEK cytotox 63.1µM*, NPR1 antag inconclusive and Luciferase inh 63.1µM*.
For Cc1ccc(-c2cn3c(n2)CO[C@@H](CNCc2ccc(Cl)cc2)C3)cc1 the results were 3T3 cytotox 44.7µM*, HEK cytotox 56.2µM*, NPR1 antag inconclusive and Luciferase inh inconclusive.
Screening Cc1ccc(-c2noc([C@@H]3C[C@@H](O)CN3CC3CC3)n2)cc1F returned 3T3 cytotox inconclusive, HEK cytotox inconclusive, NPR1 antag -5.0%[70.6 µM] and Luciferase inh 50.1µM*.
For COc1ccc(/C=C/c2ccc3c(c2)C(=O)N2CC[C@H](NC(=O)c4cnccn4)[C@H]2C(=O)N3)cc1 the results were 3T3 cytotox -4.2%, HEK cytotox -5.6%, NPR1 antag -0.9% and Luciferase inh 7.94µM*.
For O=C(c1ccc(Cl)cc1)N1CCN(c2ccc3nnc(-c4ccccc4)n3n2)CC1 the results were 3T3 cytotox 44.7µM* and HEK cytotox inconclusive.
O=C(Nc1nc2c(s1)CCC2)C1CC(=O)N(c2n[nH]c3cc(Br)ccc23)C1 (stereo not drawn) was read as 3T3 cytotox 17.8µM*, HEK cytotox inconclusive, NPR1 antag -26.8% and Luciferase inh inactive.
Screening O=C(c1cccc(Cl)c1)N1CCC2(C1)C(=O)N(CCc1ccccc1)c1ccccc12 (stereo not drawn) returned 3T3 cytotox 39.8µM*!, HEK cytotox 28.2µM*, NPR1 antag inconclusive and Luciferase inh inactive.
For O=C(NCCC1=CCCCC1)c1ccc(Cn2ccn3nc4c(c3c2=O)CCCC4)cc1 the results were 3T3 cytotox inconclusive, HEK cytotox 39.8µM*, NPR1 antag -22.3% and Luciferase inh inactive.
For O=C(C1CCCN1C(=O)Nc1ccccc1)N1CCC(N2CCCC2=O)CC1 (stereo not drawn) the results were 3T3 cytotox inactive and HEK cytotox 4.0%.
O=C(NC[C@H]1Cn2c(-c3ccc4c(c3)OCO4)cnc2CO1)Nc1ccc(F)cc1 was read as 3T3 cytotox inconclusive, HEK cytotox inconclusive, NPR1 antag inconclusive and Luciferase inh inactive.
`O=C1CC2(CCN(C(=O)C3CCN(C(=O)Cc4cccc(Cl)c4)CC3)CC2)Oc2ccccc2N1` gave 3T3 cytotox inconclusive and HEK cytotox 39.8µM*.
Screening OC1(CNc2cc(C(F)(F)F)nc(N3CCCC3)n2)CCCNCC1 (stereo not drawn) returned 3T3 cytotox -21.9%, HEK cytotox inconclusive, NPR1 antag -3.4% and Luciferase inh inactive.
Screening CNC(=O)c1ccc(-c2ccc(OC)nn2)cc1Cl returned 3T3 cytotox -28.3%[138 µM] and HEK cytotox -2.4%[172 µM].
For O[C@@H]1C[C@@H](c2nc(-c3ccc(F)cc3)no2)N(Cc2ccncc2)C1 the results were 3T3 cytotox inconclusive, HEK cytotox 70.8µM*, NPR1 antag inconclusive and Luciferase inh 63.1µM*.
`O=C([C@@H]1CCCN1[S+](=O)([O-])c1cccc(C(F)(F)F)c1)N1CCC(N2CCOC2=O)CC1` gave 3T3 cytotox -13.8% and HEK cytotox -15.0%.
`O[C@@H]1C[C@@H](c2nc(-c3ccc(C(F)(F)F)cc3)no2)N(Cc2cccc(OC(F)(F)F)c2)C1` gave 3T3 cytotox inconclusive, HEK cytotox 79.4µM*, NPR1 antag 1.8% and Luciferase inh 35.5µM*.
COc1ccccc1-c1cccc(CN2CCCC(C(=O)N3CCCCC3)C2)c1 (stereo not drawn) was read as 3T3 cytotox inconclusive and HEK cytotox 79.4µM*.
`O=C(NCc1cccs1)C1CCCN(Cc2cccc(-c3ccc(F)cc3F)c2)C1` (stereo not drawn) gave 3T3 cytotox inconclusive and HEK cytotox 44.7µM*.
`CCN1c2cc(C(=O)Nc3ccc(C(F)(F)F)cc3)ccc2C(=O)N2CCCCC21` (stereo not drawn) gave 3T3 cytotox inconclusive, HEK cytotox inconclusive, NPR1 antag -4.5% and Luciferase inh inactive.
COc1ccc(-n2nc(C)c([C@@H]3C=C[C@@H](NCc4cccc(Cl)c4)C3)c2C)cc1 was read as 3T3 cytotox 25.1µM*, HEK cytotox 28.2µM*, NPR1 antag inconclusive and Luciferase inh 39.8µM*.
CC(=O)Nc1cccc(-c2cnc3n[nH]c(-c4ccccc4C)c3n2)c1 was read as 3T3 cytotox 44.7µM*, HEK cytotox 70.8µM*, NPR1 antag -22.7%[70.6 µM] and Luciferase inh inactive.
For CC(C)c1noc(-c2cn(C3CCN(C(=O)c4ccc(F)cc4)C3)nn2)n1 (stereo not drawn) the results were 3T3 cytotox -26.5%, HEK cytotox inconclusive, NPR1 antag -5.4% and Luciferase inh inactive.
Screening CCOc1ccccc1NC(=O)N1CCC(N2CC(OCC3CC3)C23CCOCC3)CC1 (stereo not drawn) returned 3T3 cytotox -12.4% and HEK cytotox -6.0%.
For COc1cccc(C(=O)N2CCCC(c3nn(-c4ccccn4)c(=O)[nH]3)C2)c1 (stereo not drawn) the results were 3T3 cytotox -22.7% and HEK cytotox 1.9%.
`C[S+](=O)([O-])Nc1cccc(Nc2cnc3ccc(-c4ccc(F)cc4)nn23)c1` gave 3T3 cytotox inconclusive, HEK cytotox 79.4µM*, NPR1 antag -20.8%[70.6 µM] and Luciferase inh inconclusive.
For CCOC(=O)C1CCN(C(=O)c2nc3sccn3c2-c2ccc(C(F)(F)F)cc2)CC1 the results were 3T3 cytotox inconclusive and HEK cytotox -26.5%.
Screening Cc1ccc(CN[C@@H]2CO[C@H](CNC(=O)c3ccccc3)[C@H]2O)cc1 returned 3T3 cytotox -19.4%[138 µM], HEK cytotox -12.0%[172 µM], NPR1 antag -13.6%[70.6 µM] and Luciferase inh inactive.
For COc1ccccc1-c1cccc(CN2CCCC(C(=O)NCc3ccc4c(c3)OCO4)C2)c1 (stereo not drawn) the results were 3T3 cytotox inconclusive and HEK cytotox 35.5µM*.
Screening FC(F)(F)c1ccnc(N2CCOCC3(CN(Cc4ccccc4)C3)C2)n1 returned 3T3 cytotox -24.4%[138 µM], HEK cytotox inconclusive, NPR1 antag 0.9%[70.6 µM] and Luciferase inh inactive.

Bioassay records as filed in PubChem.
